Our source for the inhibition values is PubChem BioAssay AID488841 (Sanford-Burnham Center for Chemical Genomics, 2010).

Structures are written as SMILES. Hit rate of the full screen: of about 1,400 compounds, about 380 (27%) were called active.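 How the source made its calls: active means mean inhibition above 50% across duplicate retests at 10 µM; inactive means the rest.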 Some of the results follow.

The nature of the test: inhibition of NALP1/ASC/caspase-1 reporter signal in yeast, confirmation, NALP1 inhibitor project, S. cerevisiae, luminescence, single concentration (AID 488841).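 Further: plate controls were DMSO in galactose medium for no effect and cells in plain SD medium for full effect.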 The settings on record: S. cerevisiae NALP1/ASC/Caspase-1 reporter, beta-gal luminescence; at 10 µM; active compounds read high.
In general, inhibition refers to the change of the read-out against control, counted positive when it falls. For the compound `Cc1ccc(C(=O)NCCCNc2ccc(C(F)(F)F)cc2[N+](=O)[O-])cc1`, the inhibition was 31.8% (inactive).
To `Cc1cc(C)cc(-n2nnc(C(=O)NCc3ccccc3)c2N)c1` belongs 34.6% (inactive).
Take `OC(CNCCc1ccc(C(F)(F)F)cc1)COc1cccc2ccccc12` (stereo unspecified): the inhibition was 65.5% (active).
With `O=C(Nc1cccc(N=Cc2cc(Br)cc(Br)c2O)c1)c1ccco1` the figure was 39.2% (inactive); with `Cc1ccc2cc3cc(C(=O)NCCCN4CCc5ccccc5C4)oc3nc2c1`, 30.9% (inactive); with `CC(=O)N1N=C(c2ccc3ccccc3c2)OC1(C)C`, 77.3% (active).
Consider `CCc1ccc(CC(=S)N2CCOCC2)cc1`, for which the inhibition was 42.3% (inactive).
Consider `Cc1ccc(-c2cc(NC(=O)CSc3n[nH]c(N)n3)n(-c3ccccc3)n2)cc1`, for which the inhibition is 24.2% (inactive).
`CC(C)c1nc2sc3c(=O)[nH]cnc3c2c2c1CCC2`: the inhibition is 22% (inactive).
For the compound `O=C1S/C(=C\c2ccc(N3CCOCC3)o2)C(=O)N1c1ccccc1`, the inhibition is 45.5% (inactive).
For the compound `CC(/C=N/NC(=O)CCn1nnc2ccccc21)=C\c1ccccc1`, the inhibition was 38.2% (inactive).
For the compound `CC1=C(C(=O)Nc2ccc(Cl)cc2)C(c2ccncc2)C(C#N)=C(SCC(N)=O)N1` (stereo unspecified), the inhibition is 32.1% (inactive).
With `CCCOc1ccc(C(=O)c2nc3c(n2O)CCCCC3)cc1` the figure was 22.7% (inactive).
For the compound `CCN(CC)C1CC(=O)N(c2cccc(C)c2)C1=O` (stereo unspecified), the inhibition is 57.5% (active).
As for `Clc1cccc(OCCN2CCN(CCOc3cccc(Cl)c3)CC2)c1`, the inhibition was 60.4% (active).
In the case of `CC(CCc1ccccc1)NC(=O)c1cc2sccc2n1C` (stereo unspecified), the inhibition was 46.2% (inactive).
On to `Cc1sc(-c2ccncc2)nc1OC(=O)c1ccccc1`, for which the inhibition was 47.5% (inactive).
Take `COc1ccc(-c2nc3c(c(=O)[nH]c(=O)n3Cc3ccccc3)n2C)cc1`: the inhibition is 27.9% (inactive).
With `CC(C)NCCCCOc1cccc(Br)c1` the figure was 43.9% (inactive).
To `COc1ccc(C(=O)NCc2ccccc2)cc1S(=O)(=O)N1CCCc2ccccc21` belongs 32.7% (inactive); to `CSc1ccccc1NC(=O)Nc1ccccc1Cl`, 30% (inactive); to `Cc1ccc(S(=O)(=O)c2nc(Nc3ccccc3)sc2Cl)cc1`, 55.3% (active).
With `COc1cc(CNC2CCCCCCC2)cc(Br)c1OCC#N` the figure was 38.8% (inactive); with `CCOC(=O)C(C(=O)OCC)C(C(=O)OCC)N1CCOCC1` (stereo unspecified), 64.8% (active); with `COc1ccc(-c2nc(N)n(S(=O)(=O)c3ccc(C)cc3)n2)cc1`, 44.7% (inactive).
For `CCNc1c(C(=O)O)ccc2c1C(=O)c1ccccc1C2=O`, the inhibition was 32.4% (inactive).
As for `O=C(c1ccc(Cl)c([N+](=O)[O-])c1)N(c1ccccn1)c1ccccn1`, the inhibition was 24.1% (inactive).
To `Cc1cccc(N2Cc3ccccc3C2=NC(=O)c2ccc(Cl)nc2)c1` belongs 26.5% (inactive); to `CCOc1cc(CNC2CCCC2)cc(Cl)c1OCc1ccc(F)cc1`, 50.7% (active); to `CCN(CC)c1ccc(/C=N/OC(C)C(=O)Nc2ccc(C)cc2)cc1` (stereo unspecified), 41% (inactive).
To `C#CCCCCCCC#CCN(C)C` belongs 28.6% (inactive); to `O=C(NC(Nc1nc2ccc([N+](=O)[O-])cc2s1)(C(F)(F)F)C(F)(F)F)c1ccccc1Cl`, 99.5% (active); to `COCCCN(CCCN)Cc1ccco1`, 73.2% (active).
To `COc1cc(/C=C2/CCc3ccccc3C2=O)cc(OC)c1OC` belongs 53% (active); to `Cc1c(N)c(C(C)(C)C)cc(C(C)(C)C)c1[N+](=O)[O-]`, 29.1% (inactive); to `CC1=C/C(=N\OS(=O)(=O)c2ccccc2)C(C(C)C)=CC1=O`, 88.5% (active).
Turning to `COc1ccc(N2C(=O)C(Cl)=C(Nc3c(C)n(C)n(-c4ccccc4)c3=O)C2=O)cc1`, the inhibition was 36.8% (inactive).
To `Cn1nc(-c2ccc(Cl)cc2)nc2c(=O)n(C)c(=O)nc1-2` belongs 97.7% (active); to `CCCN(CCC)C(=O)Cn1c(=O)n(CCCCC(=O)NCc2ccco2)c(=O)c2ccccc21`, 29.8% (inactive); to `O=C(/C=C/c1ccccc1Cl)c1ccc[nH]1`, 73% (active).
To `Fc1ccc(Nc2ccnc(Nc3ccc(F)cc3)n2)cc1` belongs 29.5% (inactive); to `COC1=C(N)C(=O)c2nc(-c3nc(C(=O)O)c(C)c(-c4ccc(OC)c(OC)c4O)c3N)ccc2C1=O`, 33.7% (inactive).
On to `CCN(CC)c1ccc(/C=C2/SC(=O)N(C(C)C)C2=O)o1`, for which the inhibition was 65.5% (active).
On to `Cc1ccc(C(C[N+](=O)[O-])c2c(N)n(C)c(=O)n(C)c2=O)cc1` (stereo unspecified), for which the inhibition was 96.2% (active).
With `N/C(Cc1ccc([N+](=O)[O-])cc1)=N\OC(=O)c1ccccc1Br` the figure was 55.1% (active).
As to `O=C(c1ccccc1-c1ccccc1)N1CCN(c2ccccn2)CC1`, the inhibition is 29.1% (inactive).
With `C=CCn1c(=O)c2ccc(C(=O)NCc3ccccc3)cc2n(Cc2ccccc2Cl)c1=O` the figure was 27% (inactive); with `COC(=O)c1c(N)c(C#N)c2n1CCCCC2`, 21% (inactive); with `CCC(=O)N(Cc1cc2c(C)ccc(C)c2[nH]c1=O)C1CCCCC1`, 27.1% (inactive).
Turning to `CC(CC(=O)Nc1cccc(Cl)c1)c1ccccc1` (stereo unspecified), the inhibition was 42.7% (inactive).
`COC(=O)C1=C(C)NC(C)=C(C(=O)OC)C1c1ccc(OC(=O)c2oc3ccccc3c2C)c(OC)c1`: the inhibition was 10.6% (inactive).
With `O=C(N/N=C\c1cccc([N+](=O)[O-])c1O)C1COc2ccccc2O1` (stereo unspecified) the figure was 56.7% (active); with `O=S(=O)(Nc1ccncc1Cl)c1ccccc1`, 27.6% (inactive).
With `CCOC(=O)c1nn(-c2ccc(C)cc2)cc1C(=O)c1ccccc1` the figure was 46.5% (inactive); with `C/C(=C(\C#N)C(=O)NCc1ccccc1)N(C)C`, 33.3% (inactive); with `O=C(c1cnn2ccccc12)N1CCc2ccccc21`, 58% (active).
`O=C(Nc1cccc(O)c1)c1noc2c1CCc1ccccc1-2`: the inhibition is 75.4% (active).
Turning to `Cc1ccc(S(=O)(=O)NCc2ccc(C(=O)NCCCN3CCC(Cc4ccccc4)CC3)cc2)cc1`, the inhibition is 22% (inactive).
To `Clc1ccc(C2=NNC(=NCc3ccc4c(c3)OCO4)SC2)cc1` belongs 27.9% (inactive); to `COc1ccc(CN2CCNC(=O)C2CC(=O)N(Cc2nccn2C)C(C)C)c(OC)c1` (stereo unspecified), 14.8% (inactive); to `NS(=O)(=O)c1ccc(NC(=O)COC(=O)c2cn(-c3ccccc3)nc2-c2ccc(F)cc2)cc1`, 18.7% (inactive).
For `CCOC(=O)C(=Cc1cc(=O)c(OC)co1)C(=O)OCC`, the inhibition was 79.3% (active).
With `Cc1nc2cc(-c3ccc(Cl)cc3)nn2c(C)c1CCC(=O)NC(C)c1ccc2c(c1)OCCO2` (stereo unspecified) the figure was 21.6% (inactive); with `CC(C)Oc1ccc2c(=O)c(-c3ccccc3)coc2c1`, 66.2% (active).
With `O=C(/C=N/O)Nc1cccnc1` the figure was 19.7% (inactive).
On to `COC(=O)c1sccc1N/N=C(\C)c1ccc(F)c(Cl)c1`, for which the inhibition was 22.3% (inactive).
To `CCCCCOc1ccc(Cn2ccnc2)cc1[N+](=O)[O-]` belongs 43% (inactive); to `O=[N+]([O-])c1ccc(-n2nnnc2-c2ccccc2)cc1`, 0.15% (inactive).
To `COc1ccc(C(=O)C2CCCN(C(=O)Cn3nc(C)cc3C)C2)cc1F` (stereo unspecified) belongs 36.5% (inactive); to `O=C(CNC(c1ccccc1)c1ccccc1)Nc1c(F)cccc1F`, 26.1% (inactive).
Turning to `CCOC(=O)c1c(-c2ccccc2)nc2ccccn12`, the inhibition was 99.4% (active).
With `FC(F)(F)C(F)(F)c1nnc2ccc(-n3ccnc3)nn12` the figure was 23% (inactive); with `Cc1cc(C)c(NC(=O)/C(=C/c2ccccc2)c2ccccc2)c(C)c1`, 31.8% (inactive); with `CCOc1ccc(C2N(c3ccc(F)cc3)C(=O)C3CCCN32)cc1` (stereo unspecified), 16.4% (inactive).
Consider `COc1cccc(-c2nn(C)c3sc(C(=O)N4CCOCC4)cc23)c1`, for which the inhibition is 35.3% (inactive).
To `COc1ccc2c(c1)CC/C(=C/c1ccco1)C2=O` belongs 71.4% (active); to `COc1ccc2cnn(-c3ccc(C)cc3)c(=O)c2c1OC`, 36.9% (inactive); to `CCc1cccc2c(C(=O)CSc3nncn3-c3ccc(OC)cc3)c[nH]c12`, 25.8% (inactive).
To `COc1cccc(N2CCN(C3CCCC(C)C3)CC2)c1` (stereo unspecified) belongs 25.3% (inactive); to `O=[N+]([O-])/C=C/c1ccc2c(ccn2Cc2ccccc2)c1`, 99.9% (active).
Turning to `O=C(Cc1noc2ccccc12)Nc1ccc(Cl)cc1`, the inhibition is 55.3% (active).
Take `Cc1ccc(C(=O)O)cc1N=Cc1cc(Br)cc(Br)c1O`: the inhibition was 59% (active).
As to `Cc1sc(N)nc1-c1ccc(Oc2ccccc2)cc1`, the inhibition is 61.1% (active).
For the compound `O=C(Nc1cccnc1)Nc1ccc2c(c1)OCO2`, the inhibition was 32.1% (inactive).
For the compound `CCC(Cc1ccccc1)NC(=O)C1CCN(S(=O)(=O)c2c(C)noc2C)CC1` (stereo unspecified), the inhibition was 26.1% (inactive).
With `Clc1ccc2c(N/N=C/c3ccccc3Br)ccnc2c1` the figure was 39% (inactive); with `COc1ccc(/C=C2/CCc3ccccc3C2=O)cc1OC`, 59.9% (active); with `O=C(CSCc1cnn(-c2ccccc2)c1-n1cccc1)NCc1ccc2c(c1)OCO2`, 50% (active).
For the compound `COc1ccccc1NS(=O)(=O)c1ccc(NC(=O)Cc2cccs2)cc1`, the inhibition is 31.7% (inactive).
Regarding `CN1/C(=C\C(=O)c2cccs2)C(C)(C)c2ccccc21`, the inhibition is 35.5% (inactive).
`OCCNc1c2ccccc2nc2c(F)c(F)c(F)c(F)c12`: the inhibition was 34.6% (inactive).
With `CC1(C)CC(=O)c2c(-c3cccs3)n[nH]c2C1` the figure was 38.8% (inactive); with `C=CCNc1oc(COc2ccc(C)cc2)nc1C#N`, 47.8% (inactive).
As for `N#Cc1ccc(Oc2nc(Nc3ccc(F)cc3)nc(N3CCCC3)n2)cc1`, the inhibition was 29.6% (inactive).
With `CCC1(CC)Cc2ccccc2C(Nc2c(C)n(C)n(-c3ccccc3)c2=O)=N1` the figure was 21.4% (inactive); with `COc1ccccc1N1CCN(CCCCOc2cccc3ccccc23)CC1`, 62.8% (active); with `Cc1ccc(C(=O)Nc2ccc3nc(C)sc3c2)s1`, 77% (active).
For the compound `O=C(c1ccc(S(=O)(=O)c2ccccc2)cc1)N1CCCCCC1`, the inhibition is 32.5% (inactive).
With `O=[N+]([O-])c1cccc(CNc2ccc3c(c2)CCC3)c1`, the inhibition is 52.9% (active).
For `O=C(NC(Cc1c[nH]c2ccccc12)C(=O)O)/C(=C\c1ccc2c(c1)OCO2)NC(=O)c1ccccc1` (stereo unspecified), the inhibition is 32.5% (inactive).
`O=C1C2C(C(=O)N1/N=C/c1ccc([N+](=O)[O-])o1)C1C=CC2C12CC2` (stereo unspecified): the inhibition was 34.8% (inactive).
